# Measured values from the supplement of paper PMC11628255, “Interference of metal ions on the bioluminescent signal of firefly, Renilla, and NanoLuc luciferases in high-throughput screening assays” (Frontiers in Chemistry, 2024).
# ± gives the standard deviation of the averaged measurements.
# Test system: firefly luciferase (FLuc)
# Assay: residual bioluminescent signal relative to negative (DMSO) control; higher = less interference (more residual luciferase signal)
# Protocol: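 Purified luciferase (FLuc 10 nM + 10 uM D-luciferin; NLuc 10 pM + 10 uM furimazine; RLuc 50 pM + 2 uM coelenterazine) in 384-well plates; metal salt pre-incubated with enzyme 10 min at RT, substrate added and luminescence read after 10 min. Signal normalised to plate DMSO negative control (% N_VALUE = x/mean neg *100); triplicate wells at 0.01, 1 and 5 mM salt.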
# [1] = metal salt concentration 0.01 mM, HEPES conditions (100 mM HEPES, 5 mM MgSO4, 10 uM ATP, pH 7.5)
# [2] = metal salt concentration 0.01 mM, screening conditions (0.5 mM Tris, 50 mM glycine, 0.5 mM EDTA, 5 mM MgSO4, 10 uM ATP, pH 7.6)
# [3] = metal salt concentration 1 mM, HEPES conditions (100 mM HEPES, 5 mM MgSO4, 10 uM ATP, pH 7.5)
# [4] = metal salt concentration 1 mM, screening conditions (0.5 mM Tris, 50 mM glycine, 0.5 mM EDTA, 5 mM MgSO4, 10 uM ATP, pH 7.6)
# [5] = metal salt concentration 5 mM, HEPES conditions (100 mM HEPES, 5 mM MgSO4, 10 uM ATP, pH 7.5)
# [6] = metal salt concentration 5 mM, screening conditions (0.5 mM Tris, 50 mM glycine, 0.5 mM EDTA, 5 mM MgSO4, 10 uM ATP, pH 7.6)
Compound,residual bioluminescent signal [1] [%],residual bioluminescent signal [2] [%],residual bioluminescent signal [3] [%],residual bioluminescent signal [4] [%],residual bioluminescent signal [5] [%],residual bioluminescent signal [6] [%]
[Cl][Pt-2]([Cl])([Cl])[Cl].[K+].[K+] [potassium tetrachloroplatinate(II)],85 ± 8,87.9 ± 6.2,3.8 ± 0.62,0.659 ± 0.66,1.09 ± 0.23,0.343 ± 0.12
[Cl-].[Na+] [sodium chloride],102 ± 17,104.5 ± 0.25,103 ± 19,101 ± 5.4,92.4 ± 2,79.7 ± 3.2
O=C([O-])[O-].[K+].[K+] [potassium carbonate],84.3 ± 17,81.3 ± 3,83.9 ± 16,85.8 ± 6.4,67.9 ± 15,49.2 ± 8.7
O=S(=O)([O-])[O-].[Mn+2] [manganese(II) sulfate],85 ± 11,82.6 ± 4.7,80.6 ± 12,77.1 ± 3.5,79.4 ± 13,57.4 ± 8.1
O.O.O.O.O.O.O.O=S(=O)([O-])[O-].[Mg+2] [magnesium sulfate],78.3 ± 4.9,71.5 ± 6.5,77.4 ± 17,68 ± 5.2,55.5 ± 13,47.7 ± 6.9
CC#N.CC#N.CC#N.CC#N.F[B-](F)(F)F.[Cu+] [tetrakis(acetonitrile)copper(I) tetrafluoroborate],0.543 ± 0.23,115 ± 2.9,0.407,0.474 ± 0.16,0.679 ± 0.47,0.422 ± 0.36
[Cl][Fe][Cl] [iron(II) chloride],28.9 ± 6.8,108 ± 1.6,1.76 ± 0.23,0.343 ± 0.046,0.814 ± 0.7,0.369 ± 0.091
